Results reported in PubChem BioAssay.
Active and inactive are the calls of the source. Unless noted, how the calls were made is not given here.

Legend:
[1] = resazurin metabolic signal in HepG2 cells – cell-based, resazurin fluorescence, 24 h, PK04 Diversity Set, profiling panel (AID 1172); conditions: HepG2 viability, higher = more signal
[2] = budding yeast growth changes without added modifier – OD600, strain BY4716, 24 h, basal condition, primary screen (AID 1173); conditions: S. cerevisiae BY4716 growth, OD600, 24 h; higher = more signal, called active from +8 up or from −8 down
[3] = viability profiling in MM1S myeloma cells – cell-based, resazurin fluorescence, basal, 24 h, PK04 Diversity Set, profiling panel (AID 1174); conditions: higher = more signal, called active from +8 up or from −8 down;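 further: MM1S multiple myeloma cell line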
[4] = target: Dihydroorotate dehydrogenase (quinone), mitochondrial (Plasmodium falciparum (isolate 3D7)) (UniProt Q08210); experiment: inhibition of P. falciparum DHODH – biochemical, C-terminal His tag, absorbance 600 nm, primary screen (AID 1175); conditions: PfDHODH enzyme, DCIP absorbance 600 nm; higher = more signal, called active from +8 up or from −8 down;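 further: recombinant parasite enzyme with a five histidine tag at its C terminus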
[5] = inhibition of PAO1 biofilm formation – strain PAO1, LB-PBS medium, absorbance 600 nm, primary screen (AID 1176); conditions: P. aeruginosa PAO1 growth/biofilm, A600, 12 h; higher = more signal
[6] = growth modulation of vineyard yeast isolate – strain RM11-1a, OD600, basal, 24 h, primary screen (AID 1177);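 further: cultures grown under basal conditions with no added stressor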; conditions: S. cerevisiae RM11-1a growth, OD600, 24 h; higher = more signal, called active from +8 up or from −8 down
[7] = growth of efflux-deficient E. coli DRC39 – strain DRC39, OD650, 24 h, E. coli filamentation inducers, primary screen (AID 1178);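 further: growth measured as culture turbidity by optical density at 650 nm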; conditions: E. coli DRC39 acrAB, higher = more signal, called active from +8 up or from −8 down
[8] = growth of efflux-deficient E. coli DRC39 – strain DRC39, OD650, 48 h, E. coli filamentation inducers, primary screen (AID 1179);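 further: screen aims at cell division blockers that make cells filament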; conditions: E. coli DRC39 delta-acrAB growth, higher = more signal, called active from +8 up or from −8 down
[9] = viability profiling in RPMI8226 myeloma cells – cell-based, resazurin fluorescence, basal, 24 h, PK04 Diversity Set, profiling panel (AID 1180); conditions: higher = more signal;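 further: RPMI8826 multiple myeloma cell line at 5000 cells per well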
[10] = target: E3 ubiquitin-protein ligase XIAP (Homo sapiens) (UniProt P98170); experiment: small molecules binding XIAP protein – biophysical, small-molecule microarray, fluorescence 635 nm, primary screen (AID 1181); conditions: higher = more signal;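 further: score merges 667 nm emission and signal to noise over triplicate slides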
[11] = tested on: XIP peptide (Xip251-270) binding; experiment: XIP fragment 251-270 binding compounds – biochemical, small-molecule microarray, fluorescence 635/667 nm, 0.1 µg/mL protein, primary screen (AID 1182); conditions: fluorescent protein binding, 635 nm, higher = more signal, called active from +8 up or from −8 down
XIP peptide (Xip251-270) = experiment: compounds binding XIP fragment 251-270 – biochemical, small-molecule microarray, fluorescence 635/667 nm, 0.5 µg/mL protein, primary screen (AID 1183); conditions: fluorescence 635 nm, higher = more signal
[12] = blood-stage malaria parasite viability loss – strain 3D7, DAPI fluorescence, 100 nL, primary screen (AID 1184);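 further: parasites grown inside human red blood cells in medium with human serum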; conditions: P. falciparum 3D7 growth, 3 d, higher = more signal
[13] = target: Homeobox protein Hox-A13 (Mus musculus) (UniProt Q62424); experiment: disruptors of Hoxa13 oligonucleotide interaction – biochemical, fluorescence polarization, labeled oligonucleotide, primary screen (AID 1185); conditions: Hoxa13:DNA binding, 15 min, higher = more signal, called active from +8 up or from −8 down
[14] = blockers of DNA damage checkpoint Chk1 activation – imaging, HeLa, hydroxyurea, phospho-Chk1 antibody, percent positive cells, primary screen (AID 1186); conditions: hydroxyurea-induced phospho-Chk1 immunofluorescence imaging, higher = more signal
[15] = blockers of DNA damage checkpoint Chk1 activation – imaging, HeLa, hydroxyurea, phospho-Chk1 nuclear intensity, primary screen (AID 1187); conditions: hydroxyurea-induced phospho-Chk1 immunofluorescence imaging, higher = more signal

Sequence of Dihydroorotate dehydrogenase (quinone), mitochondrial (Plasmodium falciparum (isolate 3D7)) (Q08210 whole entry, looked up): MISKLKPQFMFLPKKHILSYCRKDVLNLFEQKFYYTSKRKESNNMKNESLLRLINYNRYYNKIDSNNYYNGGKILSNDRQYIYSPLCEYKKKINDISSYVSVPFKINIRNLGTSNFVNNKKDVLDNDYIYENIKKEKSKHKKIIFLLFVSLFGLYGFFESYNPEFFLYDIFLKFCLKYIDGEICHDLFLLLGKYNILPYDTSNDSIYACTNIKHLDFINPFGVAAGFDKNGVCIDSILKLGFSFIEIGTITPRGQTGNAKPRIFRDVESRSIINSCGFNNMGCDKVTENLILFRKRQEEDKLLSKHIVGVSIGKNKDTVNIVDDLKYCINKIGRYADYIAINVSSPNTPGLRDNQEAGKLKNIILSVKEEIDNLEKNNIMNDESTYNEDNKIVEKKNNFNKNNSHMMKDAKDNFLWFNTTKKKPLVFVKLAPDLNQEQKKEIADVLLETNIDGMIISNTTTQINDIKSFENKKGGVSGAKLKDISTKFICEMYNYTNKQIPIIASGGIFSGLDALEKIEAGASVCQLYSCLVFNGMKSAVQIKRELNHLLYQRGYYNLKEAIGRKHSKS
Sequence of E3 ubiquitin-protein ligase XIAP (Homo sapiens) (P98170 whole entry, looked up, the tested form may be a part): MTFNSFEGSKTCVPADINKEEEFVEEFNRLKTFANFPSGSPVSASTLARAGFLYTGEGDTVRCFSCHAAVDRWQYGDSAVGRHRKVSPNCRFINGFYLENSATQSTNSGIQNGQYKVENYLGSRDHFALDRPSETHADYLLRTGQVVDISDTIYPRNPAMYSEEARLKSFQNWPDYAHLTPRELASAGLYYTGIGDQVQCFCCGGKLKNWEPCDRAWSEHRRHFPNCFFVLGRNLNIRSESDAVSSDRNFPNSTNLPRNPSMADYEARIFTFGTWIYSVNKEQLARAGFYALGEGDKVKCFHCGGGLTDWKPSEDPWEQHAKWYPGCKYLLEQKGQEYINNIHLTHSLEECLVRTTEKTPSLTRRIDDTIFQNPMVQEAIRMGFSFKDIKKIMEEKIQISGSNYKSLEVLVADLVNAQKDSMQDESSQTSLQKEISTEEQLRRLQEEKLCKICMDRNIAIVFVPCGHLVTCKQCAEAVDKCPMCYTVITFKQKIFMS
Sequence of Homeobox protein Hox-A13 (Mus musculus) (Q62424 whole entry, looked up): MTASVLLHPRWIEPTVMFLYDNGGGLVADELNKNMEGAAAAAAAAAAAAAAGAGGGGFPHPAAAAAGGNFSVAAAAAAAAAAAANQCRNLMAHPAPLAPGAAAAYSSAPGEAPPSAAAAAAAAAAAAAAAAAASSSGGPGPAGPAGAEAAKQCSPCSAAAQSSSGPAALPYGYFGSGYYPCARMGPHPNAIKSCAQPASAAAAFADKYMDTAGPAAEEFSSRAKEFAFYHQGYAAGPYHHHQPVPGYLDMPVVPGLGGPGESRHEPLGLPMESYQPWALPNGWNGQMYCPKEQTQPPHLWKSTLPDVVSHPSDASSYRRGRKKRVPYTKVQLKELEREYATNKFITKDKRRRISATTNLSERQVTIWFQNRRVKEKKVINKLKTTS

Row | Structure (SMILES) | z-score [1] | z-score [2] | z-score [3] | composite z-score [4] | z-score [5] | z-score [6] | z-score [7] | z-score [8] | z-score [9] | composite z-score [10] | composite z-score [11] | composite z-score (XIP peptide (Xip251-270)) | z-score [12] | z-score [13] | z-score [14] | z-score [15]
1 | COc1cc(CO)cc(I)c1O[C@H]1C=C(C(=O)NCCO)C[C@@H](NCc2ccccc2F)[C@@H]1O | -0.0271 | -2.31 (inactive) | -0.233 (inactive) | 1.28 (inactive) | -0.365 (inactive) | 1.09 (inactive) | 0.491 (inactive) | 0.41 (inactive) | 0.559 | 0.0669 | -0.346 (inactive) | 0.481 | -2.98 | -7.62 (inactive) | -0.24 (inactive) | 0.959 (inactive)
2 | CC(C)CNC(=O)[C@@H]1c2ccccc2C(=O)N(Cc2cc(F)cc(C(F)(F)F)c2)[C@H]1c1ccc(CO)cc1 | 0.564 | -0.874 (inactive) | 0.895 (inactive) | 0.369 (inactive) | 0.801 (inactive) | -0.604 (inactive) | 1.84 (inactive) | 1.42 (inactive) | 1.16 | 0.0651 | 1.02 (inactive) | 0.891 | 0.204 | -3.02 (inactive) | -0.478 (inactive) | -0.515 (inactive)
3 | CN1C(=O)C2C=CC(C(O)Cc3ccccc3)N(N(c3ccccc3)c3ccccc3)C2C1=O (stereo not drawn) | -0.567 | -0.519 (inactive) | -1.62 (inactive) | -0.443 (inactive) | 0.543 (inactive) | 0.303 (inactive) | -0.804 (inactive) | -0.233 (inactive) | -0.855 | 0.0918 | -0.072 (inactive) | 0.645 | -0.077 | -2.48 (inactive) | 0.077 (inactive) | -0.0628 (inactive)
4 | CCOC(=O)C[C@H]1[C@H](OC(=O)c2ccc(-c3ccccc3)cc2)[C@@H](NC(=O)C2CCCCC2)c2cc(OCCCO)ccc2N1C(=O)c1ccccc1 | -0.755 | 1.44 (inactive) | -0.464 (inactive) | 0.141 (inactive) | 0.656 (inactive) | 0.925 (inactive) | -0.406 (inactive) | -0.566 (inactive) | -0.95 | 0.0623 | -0.264 (inactive) | 0.379 | -0.723 | -2.07 (inactive) | -0.0374 (inactive) | 0.0385 (inactive)
5 | C[C@@H]1ON(c2ccc(C(=O)OC(C)(C)C)cc2)[C@H](c2ccc(Br)cc2)[C@H]1C(=O)N1C(=O)OC[C@H]1Cc1ccccc1 | 0.318 | 0.0743 (inactive) | 0.652 (inactive) | 0.315 (inactive) | 0.224 (inactive) | 0.538 (inactive) | 0.488 (inactive) | 0.46 (inactive) | 1.23 | -0.16 | 0.36 (inactive) | 0.321 | -0.238 | -0.654 (inactive) | -0.55 (inactive) | -0.237 (inactive)
6 | Cc1ccc(S[C@]2(C(=O)NC(C)C)CC(=O)N(C3Cc4ccccc4C3)[C@@H]2c2ccc(CO)cc2I)cc1 | -0.703 | -3.55 (inactive) | -3.17 (inactive) | -2.86 (inactive) | 0.379 (inactive) | -0.639 (inactive) | 0.525 (inactive) | 0.969 (inactive) | -2.08 | -0.0795 | -0.325 (inactive) | 0.86 | -0.619 | -2.24 (inactive) | 0.425 (inactive) | 0.191 (inactive)
7 | C=CCC(OC(C)=O)[C@@H]1[C@@H](N(Cc2ccc(-c3ccccc3)cc2)C(=O)c2cccc3ccccc23)c2cc(OCCCO)ccc2N1C(=O)Cc1ccc2ccccc2c1 (stereo partly drawn) | 0.0989 | -0.456 (inactive) | -0.144 (inactive) | 0.0505 (inactive) | 0.374 (inactive) | -0.611 (inactive) | 0.326 (inactive) | -0.299 (inactive) | -0.187 | 0.18 | -0.366 (inactive) | 0.579 | -0.171 | -1.26 (inactive) | -0.8 (inactive) | -0.493 (inactive)
8 | CO[C@H]1O[C@H](CO)[C@@H](OC(=O)Nc2ccc(C(F)(F)F)cc2)[C@H](OC(=O)Nc2ccc3c(c2)OCO3)[C@H]1OC(=O)Nc1ccc2c(c1)OCO2 | -1.9 | 0.634 (inactive) | -3.06 (inactive) | -0.605 (inactive) | 0.854 (inactive) | 1.37 (inactive) | 0.436 (inactive) | -0.553 (inactive) | -3.35 | -0.289 | 1.22 (inactive) | 0.898 | -1.76 | -3.94 (inactive) | -0.318 (inactive) | -0.559 (inactive)
9 | COc1c(C)cc(-c2cc3c(c(-c4ccccc4)n2)[Si](C(C)C)(C(C)C)OC3)cc1C | 0.0316 | 0.256 (inactive) | 0.416 (inactive) | -0.149 (inactive) | 0.173 (inactive) | -0.741 (inactive) | 0.762 (inactive) | 0.319 (inactive) | 0.798 | 0.205 | 0.518 (inactive) | -0.479 | -1.03 | -0.238 (inactive) | -0.645 (inactive) | -0.268 (inactive)
10 | CCOC(=O)C1=CC[C@@H](c2ccccc2C(F)(F)F)N(S(=O)(=O)c2ccc(C)cc2)C1 | -0.217 | -3.44 (inactive) | -0.578 (inactive) | -2.99 (inactive) | -0.184 (inactive) | -1.07 (inactive) | -0.346 (inactive) | 0.984 (inactive) | -0.338 | -0.12 | 0.561 (inactive) | 0.667 | -0.386 | -2.64 (inactive) | -0.155 (inactive) | -0.341 (inactive)
11 | C=CCC(OC(C)=O)[C@@H]1[C@@H](N(Cc2cc3ccccc3o2)C(=O)c2ccc(C)cc2)c2cc(OCCCO)ccc2N1C(=O)Cc1ccc2ccccc2c1 (stereo partly drawn) | 0.85 | 0.0206 (inactive) | -0.589 (inactive) | 0.507 (inactive) | -0.501 (inactive) | 0.554 (inactive) | 0.964 (inactive) | 1.08 (inactive) | 0.305 | 0.162 | -0.303 (inactive) | -0.419 | -0.429 | -1.45 (inactive) | 0.0151 (inactive) | 0.0749 (inactive)
12 | Cc1ccc(S[C@]2(C(=O)NCCN3CCOCC3)CC(=O)N(Cc3ccccc3C(F)(F)F)[C@@H]2c2ccc(CO)cc2I)cc1 | 0.628 | -3.34 (inactive) | -2.71 (inactive) | -0.323 (inactive) | 0.875 (inactive) | -1.57 (inactive) | 0.142 (inactive) | 0.0559 (inactive) | -2.22 | -0.17 | 0.109 (inactive) | 0.895 | -0.701 | -3.32 (inactive) | 0.354 (inactive) | 0.873 (inactive)
13 | O=C1C[C@@](C(=O)NCC(F)(F)F)(c2ccc([N+](=O)[O-])cc2)[C@@H](c2ccc(CO)cc2)N1C1CCCCC1 | -0.289 | -0.693 (inactive) | -0.39 (inactive) | -0.356 (inactive) | 0.416 (inactive) | -0.815 (inactive) | 0.659 (inactive) | 0.0421 (inactive) | -0.12 | -0.209 | 0.925 (inactive) | 0.871 | 0.0369 | -4.46 (inactive) | -0.0554 (inactive) | -0.32 (inactive)
14 | C=CCNC(=O)[C@@H]1[C@H]2C(=O)O[C@H](c3ccccc3)[C@H](c3ccccc3)N2[C@H](c2ccccc2OCCO)[C@@]12C(=O)N(C(=O)OCCOC)c1ccc(C#CC3=CCCCC3)cc12 | 0.402 | 0.466 (inactive) | -1 (inactive) | -0.458 (inactive) | 2.19 (inactive) | 1.08 (inactive) | 0.368 (inactive) | 0.628 (inactive) | -1.31 | 0.0683 | 0.0103 (inactive) | 0.769 | -2.08 | 1.31 (inactive) | -0.136 (inactive) | -0.103 (inactive)
15 | C=CC[C@H](OC(=O)Nc1ccc(OC)cc1)c1ccc(O)c2ccccc12 | -0.878 | -16.7 (active) | -6.07 (inactive) | -7.13 (inactive) | 1.82 (inactive) | -20 (active) | 0.852 (inactive) | 0.148 (inactive) | -4.15 | -0.0872 | -0.104 (inactive) | 0.616 | -1.36 | -0.0657 (inactive) | 0.936 (inactive) | 0.821 (inactive)
16 | C[C@]1(C(=O)O)c2ccccc2C(=O)N(Cc2ccccc2)[C@H]1c1ccc(CO)cc1 | 0.244 | 0.451 (inactive) | 0.936 (inactive) | 0.798 (inactive) | -0.633 (inactive) | 1.91 (inactive) | -0.0256 (inactive) | -0.373 (inactive) | 0.988 | 0.013 | -0.339 (inactive) | 0.416 | -0.393 | -1.72 (inactive) | -0.107 (inactive) | 0.194 (inactive)
17 | COc1ccccc1CN1C(=O)c2ccccc2[C@](Cc2ccccc2I)(C(=O)NC(C)C)[C@@H]1c1ccc(CO)cc1 | 0.985 | -0.601 (inactive) | -0.577 (inactive) | -2.47 (inactive) | -0.379 (inactive) | 0.862 (inactive) | 1.05 (inactive) | 1.01 (inactive) | -0.305 | -0.253 | 0.265 (inactive) | 0.585 | -1.95 | -3.59 (inactive) | -0.316 (inactive) | -0.471 (inactive)
18 | C=CCC(OC(C)=O)[C@@H]1[C@@H](N(Cc2cc3ccccc3o2)C(=O)Cc2ccc(F)cc2)c2cc(OCCCO)ccc2N1C(=O)c1ccc2ccccc2n1 (stereo partly drawn) | 0.182 | -0.44 (inactive) | 0.74 (inactive) | -0.235 (inactive) | 0.243 (inactive) | -0.176 (inactive) | 0.106 (inactive) | 0.155 (inactive) | 0.708 | -0.217 | -0.173 (inactive) | -0.442 | 0.774 | -1.55 (inactive) | 0.702 (inactive) | 0.636 (inactive)
